According to PubChem BioAssay (NCATS):
Inconclusive results are not listed. Activity calls are given as the source filed them. Calls follow the shape of the dose curve; as a rule, active = well fitted cell-killing curve with a large enough effect; inconclusive = small, poorly fitted or top-dose-only effect; inactive = no such curve, though single readings can be large or run the other way.

Experiment: qHTS of pediatric cancer cell lines to identify multiple opportunities for drug repurposing: Primary screen for LAN-5 cells (AID 1347100)
Conditions: LAN-5 neuroblastoma viability, CellTiter-Glo luminescence, 48 h; series mostly up to 46 µM; activity change, negative = cytotoxic: at the top concentration
Source text: Drug repurposing or repositioning has been offered as a strategy for drug development in oncology programs. This approach has special potential for childhood cancers and other rare or orphan diseases, where the expected return on new drug development has been a disincentive to pharmaceuticals.
In this project we exploit the poly-pharmacology of drugs to discover new indications via phenotypic screening of a panel of 19 well-characterized cell lines derived from solid tumors seen in children and adolescents. The goal is to identify approved drugs with previously unrecognized anticancer properties that has the potential to reveal new mechanisms and biological processes involved in carcinogenesis or drug resistance. We employed a titration-based paradigm (quantitative high-throughput screening or qHTS), where all compounds were tested at multiple concentrations for their effect on cell viability. Concentration-response curves (CRCs) were derived directly from the primary screen, and both potency and efficacy values were used to identify compounds with robust bioactivity profiles. We screened the NIH Chemical Genomics Center (NCGC) Pharmaceutical Collection (NPC) and Mechanism Interrogation Plate (MIPE) small molecule collections of approved and investigational compounds against these cell lines; and measured metabolically active cells after 48 hours of compound treatment as a proxy for cell viability.
Assay Submitter: Nathalia J. Martinez, National Center for Advancing Translational Sciences, National Institutes of Health, Rockville, MD, USA; email: natalia.martinez@nih.gov
[1] Shen, M et al. Quantitative high-throughput phenotypic screening of pediatric cancer cell lines identifies multiple opportunities for drug repurposing. Oncotarget 2017 Dec 19;9(4):4758-4772. PMID 29435139.
The cells were obtained from University of North Carolina (UNC), Pediatric Preclinical Testing Program (PPT), and Coriell Institute (CI).
qHTS cell viability assay:
Cells were assayed in growth media at a density of 500-1,000 cells/well. Five microliters of cells were dispensed into 1,536-well, white, solid-bottom, TC-treated plates (Greiner Bio One) using a multidrop dispenser and incubated at 37 degrees C, 5% CO2, under a humidified atmosphere for 5 hours. Twenty-three nanoliters of compounds and controls (neutral control DMSO or positive control bortezomib at final concentration of 2.3 µM) were subsequently transferred by Kalypsys pintool. For primary screens, the MIPE collection was tested at 11-point dilutions (final concentrations range from 0.78 nM to 46 µM) and the NPC collection at 8-point dilutions (final concentrations range from 0.59 nM to 46 µM). Compounds tested in follow-up screens were assayed at 11-point dilutions. Cells were incubated for 48 hours, followed by addition of 3 µL of CellTiter-Glo (Promega). After a 15 min incubation at room temperature, samples were analyzed for luminescence intensity using a ViewLux High-throughput CCD imager equipped with clear filters.
Potency is read from the fitted curve at half-maximal effect.

Structure (SMILES) | activity change, negative = cytotoxic | Potency
O=S(=O)(O)c1ccc2cc(N=Nc3cc(S(=O)(=O)O)c4cccnc4c3O)ccc2c1 | -19.5% (inactive) | –
Fc1ccc(C(c2ccc(F)cc2)N2CCN(CC=Cc3ccccc3)CC2)cc1 | -11.1% (inactive) | –
CN[C@@H]1CN(c2ccc3c(=O)c(C(=O)O)cn(-c4nccs4)c3n2)C[C@@H]1OC | – | 1.02 µM (active)
CCc1cc(-c2n[nH]c(C)c2-c2ccc3c(c2)OCCO3)c(O)cc1O | – | 5.9 µM (active)
CC(C)[C@H](O)C(=O)N[C@@H](C)C(=O)N[C@@H]1C(=O)N(C)CCc2ccccc21 | 0.17% (inactive) | –
Cc1cnc(Nc2cccc(CN3CCOCC3)c2)nc1Nc1cccc(S(=O)(=O)NC(C)(C)C)c1 | – | 1.48 µM (active)
N#CC(=C1Nc2ccccc2S1)c1ccnc(OCc2ccc(CN3CCOCC3)cc2)n1 | – | 1.48 µM (active)
O=C1NC(=O)C(c2cnc3ccccn23)=C1c1cn2c3c(cccc13)CN(C(=O)N1CCOCC1)CC2 | – | 2.96 µM (active)
NS(=O)(=O)c1cc(Cl)c(Cl)c(S(N)(=O)=O)c1 | 2.66% (inactive) | –
CC1(C)[C@H]2CC[C@]3(C)[C@@H](C(=O)C=C4[C@@H]5C[C@@](C)(C(=O)O)CC[C@]5(C)CC[C@]43C)[C@@]2(C)CC[C@@H]1O | -0.636% (inactive) | –
C[C@]12CCC3=C4CCC(=O)C=C4CC[C@@H]3[C@H]1CC[C@@]2(O)CC#N | 11.9% (inactive) | –
Nc1[nH]nc2nnc(-c3c(-c4ccccc4)nn4ccccc34)cc12 | – | 6.62 µM (active)
CCC(=O)N1CCN(c2ccc(-n3c(=O)ccc4cnc5ccc(-c6cnc7ccccc7c6)cc5c43)cc2C(F)(F)F)CC1 | -29.4% (inactive) | –
O=c1[nH]nc(OCCCc2ccc(Cl)cc2)c(NCc2cccnc2)c1Br | – | 18.7 µM (active)
COc1cc(Cl)cn2c(-c3cccc(NC4CNC4)n3)cnc12 | – | 16.6 µM (active)
CCCCN(CCCC)CC(O)c1cc(Cl)cc2c1-c1ccc(Cl)cc1C2=Cc1ccc(Cl)cc1 (stereo not given) | 2.25% (inactive) | –
O=C(O)CCNc1cc(N2CCc3ccccc3CC2)nc(-c2ccccn2)n1 | -6.15% (inactive) | –
N#CC(c1ccc(Cl)cc1)c1c(Cl)cc(-n2ncc(=O)[nH]c2=O)cc1Cl (stereo not given) | – | 7.43 µM (active)
NC[C@H]1O[C@H](O[C@@H]2[C@@H](O)[C@@H](O[C@H]3O[C@H](CO)[C@@H](O)[C@H](N)[C@@H]3O)[C@H](N)C[C@@H]2N)[C@H](O)[C@@H](O)[C@H]1O | 4.48% (inactive) | –
CCn1c(-c2nonc2N)nc2cncc(CNC3CCNCC3)c21 | – | 20.9 µM (active)

Structure (SMILES) | activity change, negative = cytotoxic | Potency
CCN1CCC(n2cc(CNc3cc(Cl)c4ncc(C#N)c(Nc5ccc(F)c(Cl)c5)c4c3)nn2)CC1 | – | 14.8 µM (active)
CO[C@H]1/C=C\O[C@@]2(C)Oc3c(C)c(O)c4c(O)c(c(C=NN5CCN(C6CCCC6)CC5)c(O)c4c3C2=O)NC(=O)C(C)=CC=C[C@H](C)[C@H](O)[C@@H](C)[C@@H](O)[C@@H](C)[C@H](OC(C)=O)[C@H]1C | – | 0.001 µM (active)
CN1N=C(N)c2cn([C@@H]3O[C@H](COP(=O)(O)O)[C@@H](O)[C@@H]3O)c3ncnc1c23 | – | 0.166 µM (active)
C#CCN(C)CC1=Cc2ccccc2Oc2ccccc21 | -12.4% (inactive) | –
Cc1nc2c([nH]1)CCN(C(=O)c1ccc(NC(=O)c3ccccc3-c3ccccc3)cc1)c1ccccc1-2 | -11.2% (inactive) | –
COc1c(C)c2c(c(O)c1CC=C(C)CCC(=O)O)C(=O)OC2 | – | 3.32 µM (active)
O=c1[nH]c(=O)n([C@H]2C[C@@H](O)[C@@H](CO)O2)cc1I | -6.32% (inactive) | –
O=C(c1ccc(C(=O)N2CCC(N3CCCC3)CC2)c(Nc2ccccc2)c1)N1CCC(N2CCCC2)CC1 | -19.3% (inactive) | –
COc1cccc(OC)c1-c1cc(C(=O)NC2(C(=O)O)C3CC4CC(C3)CC2C4)nn1-c1ccnc2cc(Cl)ccc12 (stereo not given) | -5.33% (inactive) | –
CC[C@@H]([C@H](C)O)n1ncn(-c2ccc(N3CCN(c4ccc(OCC5CO[C@@](Cn6cncn6)(c6ccc(F)cc6F)C5)cc4)CC3)cc2)c1=O (stereo not given in full) | – | 18.7 µM (active)
CC(C)C[C@@H](C(=O)N[C@H](C(=O)OC1CCCC1)c1ccccc1)[C@H](O)C(=O)NO | – | 16.6 µM (active)
Cn1cnc(-c2cc3nccc(Oc4ccc(NC(=S)NC(=O)Cc5ccccc5)cc4F)c3s2)c1 | – | 16.6 µM (active)
CC(O)=C(C#N)C(=O)Nc1ccc(C(F)(F)F)cc1 | -13.6% (inactive) | –
CN1CCc2c(n(Cc3ccc(C(=O)NO)cc3)c3ccccc23)C1 | – | 16.6 µM (active)
CCC(=C(CC)c1ccc(O)cc1)c1ccc(O)cc1 | – | 16.6 µM (active)
COc1cc2c(cc1OC)CC(=O)N(CCCN(C)C[C@H]1Cc3cc(OC)c(OC)cc31)CC2 | -2.62% (inactive) | –
CCCCCOC(=O)Nc1nc(=O)n([C@@H]2O[C@H](C)[C@@H](O)C2O)cc1F (stereo not given in full) | -17.9% (inactive) | –
O=c1[nH]c(=O)n([C@H]2C[C@@H](O)[C@@H](CO)O2)cc1C(F)(F)F | – | 3.32 µM (active)
O=C1NC(=O)C(=Cc2ccc(-c3ccc(F)cc3O)o2)S1 | -18.9% (inactive) | –
CC[C@H](C=C[C@@H](C)[C@H]1CC[C@H]2[C@@H]3CC=C4C[C@@H](O)CC[C@]4(C)[C@@H]3CC[C@]12C)C(C)C | 18.2% [at 16.1 µM] (inactive) | –
